Source: ChEMBL document CHEMBL3433997, “St. Jude Leishmania screening dataset” (2016)

Biological target: Solute carrier family 2, facilitated glucose transporter member 1 (Homo sapiens) (UniProt P11166)
Assay: ST_JUDE_LEISH: Cytotoxicity at 2uM final concentration against transgenic Leishmania Mexicana promastigotes LmGLUT1 that are glucose transport deficient and complemented with the human glucose transporter GLUT1. Activity is measured by DNA content using SYBR green in vitro
Format: functional

Chain of Solute carrier family 2, facilitated glucose transporter member 1 (Homo sapiens) (P11166 whole entry): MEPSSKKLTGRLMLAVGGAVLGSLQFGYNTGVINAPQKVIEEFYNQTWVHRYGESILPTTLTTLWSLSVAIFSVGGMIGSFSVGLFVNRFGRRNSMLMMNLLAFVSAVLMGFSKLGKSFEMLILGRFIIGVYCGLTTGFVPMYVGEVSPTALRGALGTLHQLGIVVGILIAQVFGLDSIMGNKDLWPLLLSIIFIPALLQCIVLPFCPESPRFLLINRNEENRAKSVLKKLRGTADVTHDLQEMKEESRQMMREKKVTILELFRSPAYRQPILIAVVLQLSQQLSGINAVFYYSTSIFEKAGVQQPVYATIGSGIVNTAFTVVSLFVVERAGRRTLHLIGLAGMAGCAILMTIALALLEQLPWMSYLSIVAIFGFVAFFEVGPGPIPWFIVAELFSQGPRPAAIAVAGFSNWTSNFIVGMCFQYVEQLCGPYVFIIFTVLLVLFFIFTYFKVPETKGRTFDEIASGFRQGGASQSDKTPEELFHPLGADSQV

Structure (SMILES) | inhibition
COc1cc2/c(=N/c3ccc(Br)cc3F)nc[nH]c2cc1OCC1CCN(C)CC1 | -0.8%
CCOc1cc[nH]c(=O)n1 | -0.65%
CC(CNC1CCN(CCn2c(=O)ccc3ccc(F)cc32)CC1)c1ccccc1 (stereo not given) | -1.82%
Nc1cnc(C#Cc2cc3ncnc(N(CCN4CCOCC4)c4ccc(OCc5cccc(F)c5)c(Cl)c4)c3s2)cn1 | 1.16%
Cc1nnsc1C(=O)Nc1cccc(-c2csc(-c3nc4ccccc4[nH]3)c2)c1 | 2.53%
CN1CCN(Cc2ccc(-c3ccc4c(Nc5ccc(Cl)cc5F)ccnc4c3)o2)CC1 | 11.9%
CCCN1CCC(NCc2cn(C)nc2-c2ccc(Oc3ccccc3)cc2)CC1 | 10.8%
O=C(NC1CCN(Cc2ccccc2)CC1)c1ccc2c(=O)n(Cc3ccc(Cl)cc3)c(=S)[nH]c2c1 | 0.69%
COc1cc2nc(NCc3cccc(CNC(=O)c4ccc(-c5ccc(C(C)=O)cc5)cc4)c3)nc(N)c2cc1OC | 0.91%
COc1ccc(CCn2c(=N)c(C(=O)NCc3cccnc3)cc3c(=O)n4cccc(C)c4nc32)cc1 | 5.3%
c1ccc2[nH]c(CN(Cc3nc4ccccc4[nH]3)Cc3nc4ccccc4[nH]3)nc2c1 | -2.76%
CCN(CC)CCN(Cc1ccc(-c2ccc(C(F)(F)F)cc2)cc1)C(=O)Cn1cc(Cc2cnn(C)c2)c(=O)nc1/C=C/c1cccc(F)c1F | 3.81%
O=C(Nc1ccc(I)cc1)Nc1ccc(Cn2ncc(N3CCCNCC3)c(Cl)c2=O)cc1 | -2.09%
O=C(N[C@@H](CC1CCCCC1)C(=O)NCc1cccc(C(F)(F)F)c1)c1ccc(O)c(-c2ccc(Cl)c(Cl)c2)c1 | 1.91%
O=C(Nc1cccc(-c2ccc(-c3nc4cc(F)ccc4[nH]3)cc2)c1)Nc1ccc(Cl)c(Cl)c1 | 5.5%
CCCCCN1CCC(CNS(=O)(=O)c2ccc(C(=O)Nc3cccc(C(F)(F)F)c3)cc2)CC1 | 0.47%
CCN1CCC(N(Cc2ccc(-c3ccc(C(F)(F)F)cc3)cc2)C(=O)Cn2nc(C)c(=O)cc2SCc2ccc(F)cc2)CC1 | 0.5%
CN(C)CCn1c(N)c(-c2nc3ccccc3s2)c2nc(C#N)c(C#N)nc21 | 2.02%
Nc1oc2c(CN3CCCCCC3)c(O)ccc2c(=O)c1-c1nc2ccccc2s1 | -1.92%
COc1cccc(-c2cnc(-c3ccncc3)nc2C2CCN(Cc3ccc(NC(C)=O)cc3)CC2)c1 | 3.49%

Structure (SMILES) | inhibition
CC(=O)Nc1ccc(-c2nc3ccc(-c4nc5ccc(NC(C)=O)cc5[nH]4)cc3[nH]2)cc1 | 5.99%
Oc1cc(NC[C@H]2CCC[C@@H]2NCc2cc(Br)cc(Br)c2)nc2ccccc12 | 2.99%
CCNS(=O)(=O)c1ccc(Oc2ccc([N+](=O)[O-])cc2)cc1 | 0.11%
O=C(Nc1ccc2c(c1)CN(Cc1ccc(N3CCCC3)o1)CCC2)c1ccoc1 | 19.8%
COc1cc(Cc2cnc(N)nc2N)cc(OCCCOc2ccccc2)c1OC | 7.68%
CN1CCN(CCCSc2ccc3c(c2)ncn3-c2cc(OCc3ccccc3C(F)(F)F)c(C(N)=O)s2)CC1 | 8.47%
Cc1ccc(CN2CCN(c3cc4c(cc3Cl)CCN4C(=O)Cc3ccc(Cl)c(NC(=O)Nc4cccc(C#N)c4)c3)CC2)cc1 | -1.29%
CC(Cl)=CCc1c(C)nc2c(ccc3ccccc32)c1O | 4.44%
Cc1cc(NC(=O)NCCN2CCC(NS(=O)(=O)c3cccc(Br)c3)C2)c2ccccc2n1 (stereo not given) | 1.93%
COc1cc2c(cc1OCCN1CCC(N3CCCCC3)CC1)N(C(=O)/C=C/c1ccccc1Cl)CC2 | 0.24%
O=c1c2c([nH]c3cc(Cl)ccc13)CCCC2 | 4.95%
CCOC(=O)CN1Cc2cc(NCc3ccc4ccc5nc(C)[nH]c(=O)c5c4c3)ccc2C1=O | 0.55%
FC(F)(F)c1ccc(CNC2CCN(CC3CCCCC3)CC2)cc1 | 7.89%
Cc1cccc(Nc2nc(C)cc(N3CCCN(CC4CCCCC4)CC3)n2)c1 | -2.84%
Cc1[nH]c(C)c(-c2ccc(OCc3ccc(F)cc3)cc2)c(=O)c1Br | 0.17%
CCCCCOc1ccc(C(=NC)N(CCCCC)CCCCC)c2ccccc12 | 5.37%
CC(C)N1CCN(c2ccc(OCCCN3CCN(c4cccc(Cl)c4Cl)CC3)c(C(F)(F)F)c2)CC1 | 2.24%
NCC1CCCN1Cc1ccc(-c2cccc(-c3nc4cc(C(F)(F)F)ccc4[nH]3)c2)cc1 (stereo not given) | 1.03%
O=C1CN(C(=O)CCC2CCCC2)C(c2ccc(F)cc2)c2cc(F)ccc2N1 (stereo not given) | 5.81%
Cc1noc(C)c1-c1cccc(CNCc2ccc(-c3ccc(-c4nc5cccc(C)c5[nH]4)cc3)cc2)c1 | 2.03%

Biological target: Hexose transporter 1 (Plasmodium falciparum) (UniProt O97467)
Assay: ST_JUDE_LEISH: Cytotoxicity at 2uM final concentration against transgenic Leishmania Mexicana promastigotes LmPfHT that are glucose transport deficient and complemented with the Plasmodium falciparum hexose transporter. Activity is measured by DNA content using SYBR green in vitro
Format: functional

Structure (SMILES) | inhibition
COc1cc2/c(=N/c3ccc(Br)cc3F)nc[nH]c2cc1OCC1CCN(C)CC1 | 2.56%
CCOc1cc[nH]c(=O)n1 | 2.36%
CC(CNC1CCN(CCn2c(=O)ccc3ccc(F)cc32)CC1)c1ccccc1 (stereo not given) | -1.07%
Nc1cnc(C#Cc2cc3ncnc(N(CCN4CCOCC4)c4ccc(OCc5cccc(F)c5)c(Cl)c4)c3s2)cn1 | 0.42%
Cc1nnsc1C(=O)Nc1cccc(-c2csc(-c3nc4ccccc4[nH]3)c2)c1 | 3.19%
CN1CCN(Cc2ccc(-c3ccc4c(Nc5ccc(Cl)cc5F)ccnc4c3)o2)CC1 | 11.8%
CCCN1CCC(NCc2cn(C)nc2-c2ccc(Oc3ccccc3)cc2)CC1 | 11%
O=C(NC1CCN(Cc2ccccc2)CC1)c1ccc2c(=O)n(Cc3ccc(Cl)cc3)c(=S)[nH]c2c1 | -0.17%
COc1cc2nc(NCc3cccc(CNC(=O)c4ccc(-c5ccc(C(C)=O)cc5)cc4)c3)nc(N)c2cc1OC | -0.03%
COc1ccc(CCn2c(=N)c(C(=O)NCc3cccnc3)cc3c(=O)n4cccc(C)c4nc32)cc1 | 4.73%
c1ccc2[nH]c(CN(Cc3nc4ccccc4[nH]3)Cc3nc4ccccc4[nH]3)nc2c1 | 1.73%
CCN(CC)CCN(Cc1ccc(-c2ccc(C(F)(F)F)cc2)cc1)C(=O)Cn1cc(Cc2cnn(C)c2)c(=O)nc1/C=C/c1cccc(F)c1F | 4.43%
O=C(Nc1ccc(I)cc1)Nc1ccc(Cn2ncc(N3CCCNCC3)c(Cl)c2=O)cc1 | -3.01%
O=C(N[C@@H](CC1CCCCC1)C(=O)NCc1cccc(C(F)(F)F)c1)c1ccc(O)c(-c2ccc(Cl)c(Cl)c2)c1 | 1.58%
O=C(Nc1cccc(-c2ccc(-c3nc4cc(F)ccc4[nH]3)cc2)c1)Nc1ccc(Cl)c(Cl)c1 | 2.93%
CCCCCN1CCC(CNS(=O)(=O)c2ccc(C(=O)Nc3cccc(C(F)(F)F)c3)cc2)CC1 | 0.02%
CCN1CCC(N(Cc2ccc(-c3ccc(C(F)(F)F)cc3)cc2)C(=O)Cn2nc(C)c(=O)cc2SCc2ccc(F)cc2)CC1 | 0.04%
CN(C)CCn1c(N)c(-c2nc3ccccc3s2)c2nc(C#N)c(C#N)nc21 | 1.76%
Nc1oc2c(CN3CCCCCC3)c(O)ccc2c(=O)c1-c1nc2ccccc2s1 | 6.76%
COc1cccc(-c2cnc(-c3ccncc3)nc2C2CCN(Cc3ccc(NC(C)=O)cc3)CC2)c1 | 4.22%

Structure (SMILES) | inhibition
CC(=O)Nc1ccc(-c2nc3ccc(-c4nc5ccc(NC(C)=O)cc5[nH]4)cc3[nH]2)cc1 | 3.79%
Oc1cc(NC[C@H]2CCC[C@@H]2NCc2cc(Br)cc(Br)c2)nc2ccccc12 | 4.07%
CCNS(=O)(=O)c1ccc(Oc2ccc([N+](=O)[O-])cc2)cc1 | -1.31%
O=C(Nc1ccc2c(c1)CN(Cc1ccc(N3CCCC3)o1)CCC2)c1ccoc1 | 12.8%
COc1cc(Cc2cnc(N)nc2N)cc(OCCCOc2ccccc2)c1OC | 4.04%
CN1CCN(CCCSc2ccc3c(c2)ncn3-c2cc(OCc3ccccc3C(F)(F)F)c(C(N)=O)s2)CC1 | 11.1%
Cc1ccc(CN2CCN(c3cc4c(cc3Cl)CCN4C(=O)Cc3ccc(Cl)c(NC(=O)Nc4cccc(C#N)c4)c3)CC2)cc1 | -1.46%
CC(Cl)=CCc1c(C)nc2c(ccc3ccccc32)c1O | 3.06%
Cc1cc(NC(=O)NCCN2CCC(NS(=O)(=O)c3cccc(Br)c3)C2)c2ccccc2n1 (stereo not given) | 0.98%
COc1cc2c(cc1OCCN1CCC(N3CCCCC3)CC1)N(C(=O)/C=C/c1ccccc1Cl)CC2 | 1.79%
O=c1c2c([nH]c3cc(Cl)ccc13)CCCC2 | 3.08%
CCOC(=O)CN1Cc2cc(NCc3ccc4ccc5nc(C)[nH]c(=O)c5c4c3)ccc2C1=O | 1.98%
FC(F)(F)c1ccc(CNC2CCN(CC3CCCCC3)CC2)cc1 | 7.71%
Cc1cccc(Nc2nc(C)cc(N3CCCN(CC4CCCCC4)CC3)n2)c1 | 1.98%
Cc1[nH]c(C)c(-c2ccc(OCc3ccc(F)cc3)cc2)c(=O)c1Br | -1.87%
CCCCCOc1ccc(C(=NC)N(CCCCC)CCCCC)c2ccccc12 | 10.9%
CC(C)N1CCN(c2ccc(OCCCN3CCN(c4cccc(Cl)c4Cl)CC3)c(C(F)(F)F)c2)CC1 | 1.13%
NCC1CCCN1Cc1ccc(-c2cccc(-c3nc4cc(C(F)(F)F)ccc4[nH]3)c2)cc1 (stereo not given) | 1.99%
O=C1CN(C(=O)CCC2CCCC2)C(c2ccc(F)cc2)c2cc(F)ccc2N1 (stereo not given) | 3.45%
Cc1noc(C)c1-c1cccc(CNCc2ccc(-c3ccc(-c4nc5cccc(C)c5[nH]4)cc3)cc2)c1 | 0.15%
